Bioassay records deposited in PubChem BioAssay by National Center for Advancing Translational Sciences (NCATS).
This is a sample that favours compounds with a hit; in the whole collection about 2.4% have one here.
D2 ag-1 = D2 dopamine receptor (human) agonism; P14416; HEK293 T-REx D2 cells, calcium flux agonist mode; activation, % at 2 µM; 340,000 tested, 0.53% active; AID 485358;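 active = activation over 3 SD above normal in the single-dose calcium agonist read, cut at about 30% in these data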; note: 0% is about no effect
Target sequence (P14416 whole entry, looked up): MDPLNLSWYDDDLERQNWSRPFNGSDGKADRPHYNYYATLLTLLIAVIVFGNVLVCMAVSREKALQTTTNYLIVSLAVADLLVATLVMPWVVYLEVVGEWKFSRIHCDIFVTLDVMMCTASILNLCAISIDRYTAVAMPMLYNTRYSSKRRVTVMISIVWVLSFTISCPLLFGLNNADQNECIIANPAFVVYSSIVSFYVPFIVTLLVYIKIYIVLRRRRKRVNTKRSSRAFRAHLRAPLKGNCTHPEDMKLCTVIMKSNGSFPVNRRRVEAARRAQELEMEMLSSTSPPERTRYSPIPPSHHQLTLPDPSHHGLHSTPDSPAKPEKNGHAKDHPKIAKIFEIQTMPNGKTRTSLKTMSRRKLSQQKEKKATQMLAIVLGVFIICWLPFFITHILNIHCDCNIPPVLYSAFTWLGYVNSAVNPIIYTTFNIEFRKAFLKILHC
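HEK293 Trex D2 cells, tetracycline-induced, o/n 30 C 5% CO2; no-wash Ca dye, RT 30–90 min; 10-cycle baseline, 23 nl cpd added, kinetic Ca read 180 s; agonist hits = positive Ca response.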
D2 ag-2 = agonists of human D2 dopamine receptor (beta-arrestin); DiscoveRx PathHunter D2 beta-arrestin, luminescence, 90 min; 100% = 57 uM dopamine signal; activation, % (no concentration beside the values); 360,000 tested, 0.084% active; AID 624465; in the data active = activation above about 40%
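Agonist mode: compounds alone added to overnight-plated D2 PathHunter cells for 90 min at 37 C, with 57 uM final dopamine (EC100) defining full response. Beta-arrestin recruitment detected by chemiluminescent reagent, read after 1 h at ambient temperature.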
D2 PAM-1 = positive allosteric modulators of human D2 dopamine receptor | DiscoveRx D2 beta-arrestin cells, luminescence, 90 min; 100% = 57 uM dopamine signal | potentiation, % (test concentration not listed) | P14416 | 360,000 tested, 0.23% active; in the data active = potentiation above about 50%
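D2 cells co-treated with compound plus 50 nM dopamine (EC20) for 90 min at 37 deg C to detect potentiation. Beta-arrestin recruitment was read as enzyme-fragment luminescence after 1 h at ambient temperature. Full response was set by 57 uM dopamine.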
D2 PAM-2 = positively modulates the human D2 dopamine receptor allosterically | potentiation, % at 10 µM | P14416 | HEK293 T-REx D2, calcium flux, EC20 dopamine potentiation | 340,000 tested, 0.34% active;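 active = potentiation over 3 SD above the plate norm, cut at about 30% in these data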; note: 0% is about no effect
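Tetracycline-induced HEK293 T-REx cells force-coupled to calcium signalling expressed D2; compounds were pin-added after a 10 s baseline, read kinetically 180 s, then an EC20 dopamine challenge followed with a further 180 s calcium read.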
D2 antagonist = antagonizes the human D2 dopamine receptor; HEK293 TREx D2 cells, calcium flux, dopamine EC80; inhibition, % at 10 µM; 340,000 tested, 2% active; P14416; in the data active = inhibition above about 30%; inactive = below that, where a call was filed; note: 0% is about no effect
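Calcium mobilization kinetics were recorded at 1 s intervals in tetracycline-induced HEK293 T-REx D2 cells, first for 180 s after compound addition and then 180 s after EC80 dopamine.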
An asterisk follows results filed as active; . = not tested or not shown.

SMILES	D2 ag-1	D2 ag-2	D2 PAM-1	D2 PAM-2	D2 antagonist
COc1ccc(C2C(C#N)=C(C)NC3=C2S(=O)(=O)c2ccccc23)cc1 (stereo unspecified)	0	-4	-16	32*	-24
Cc1ccc(SCC(=O)Nc2ccc(C(=O)Nc3ccc(O)cc3)cc2)cc1	-1	-3	-5	3	72*
CCOC(=O)C1CCN(C2CCN(Cc3nc(-c4ccccc4)no3)CC2)CC1	2	0	-6	1	-2
COc1ccc2c(CNCCc3ccccc3)c(C(=O)O)n(Cc3cccc(F)c3)c2c1	0	.	.	-8	.
c1nnc(-c2ccc3c(c2)OCO3)o1	1	4	5	-2	31*
CCCC(C(=O)O)N1C(=O)/C(=C2\C(=O)N(C)c3ccccc32)SC1=S (stereo unspecified)	-1	13	61*	-6	1
CCOC(=O)c1c(C)[nH]c(C(=O)OCc2ccccc2)c1C	1	-1	-6	-3	-4
COCCn1cnc2c1c(=O)n(Cc1ccccc1C#N)c(=O)n2Cc1ccccc1	0	-6	-6	36*	-6
CC(=O)c1cccc(NC(=O)c2ccc(NC(=O)CC3SC(N4CCCCC4)=NC3=O)cc2)c1 (stereo unspecified)	0	1	1	8	-9
Fc1ccccc1CN1CCC(Cc2ccccc2)CC1	-2	-4	-9	-2	4
CCc1ccc(NC(=O)C2CCN(S(=O)(=O)c3ccc4c(c3)NC(=O)CO4)CC2)cc1	-2	1	-17	4	10
CC(Cc1ccco1)NC(=O)c1ccc(C(F)(F)F)cc1 (stereo unspecified)	-1	-3	-14	-12	32*
O=c1[nH]c(-[n+]2ccccc2)c(/C=N/NC([S-])=Nc2ccccc2)s1	30*	-1	-9	6	15
CCCCC(=O)Nc1nnc(S(=O)(=O)N(CC)c2ccc(OC)cc2)s1	0	6	-2	-6	9
O=C(C[n+]1ccccc1)N/N=C/c1cc(Br)cc(Br)c1O	2	-7	-31	-32	32*
N#C/C(=C\c1ccc(N2CCCCC2)o1)C(=O)Nc1cccc(Br)c1	95*	-4	-13	-6	13
Cc1cc(Nc2cccc(C(F)(F)F)c2)nc2ccc(NC(=O)c3cccnc3)cc12	0	.	.	6	.
O=C(c1ccc2ncsc2c1)N1CCCCC1	1	-3	-6	-6	-5
S=c1[nH]c(-c2ccccc2)cn1/N=C/c1ccccc1Br	0	-2	-47	-5	-12
CCc1ccc2c(CN3CCc4cc(OC)c(OC)cc4C3)cc(=O)oc2c1	26	0	-18	-26	32*
COc1cc(OC)c(OC)cc1CN1CCCC(C(=O)c2sccc2C)C1 (stereo unspecified)	-1	-5	-7	-20	5
CC(C)(C)c1ccc2c(c1)OC(C(=O)N/N=C\c1ccccn1)CO2 (stereo unspecified)	1	1	0	21	13
O=C(OCCN1C(=O)c2cccc3c(N4CCOCC4)ccc(c23)C1=O)c1ccc(Cl)cc1Cl	36*	-1	-18	-10	27
COc1ccccc1N1CCN(c2ncc3c(n2)CCN(Cc2ccc(C)s2)C3)CC1	2	.	.	-4	.
Cc1ccc(N=Nc2c(N)[nH]n3c(=O)cc(-c4ccccc4)nc23)cc1	-1	-3	-12	-14	-7
SMILES	D2 ag-1	D2 ag-2	D2 PAM-1	D2 PAM-2	D2 antagonist
Fc1ccc(N2CCN(Cc3cn[nH]c3-c3ccccc3)CC2)cc1	6	1	-15	-14	-4
O=C(CSCn1nnc2c(=O)[nH]c(Cc3ccc(F)cc3)nc21)Nc1cccc(C(F)(F)F)c1	0	.	.	.	.
Cc1c(C(=O)N2CCN(S(=O)(=O)c3ccccc3)CC2)oc2ccccc12	0	-5	3	-8	34*
CCOc1ccc(NC(=O)C23CC4CC(C2)CC(c2ccccc2)(C4)C3)cc1	0	-3	8	-7	31*
C=CC[N+](C)(C)CCCNC(=O)/C=N/O	-1	-2	-8	-1	62*
Cn1c(=O)c2c(ncn2CC2OCCO2)n(C)c1=O	1	-3	-6	2	32*
